Assay results: PubChem BioAssay (EPA / NIEHS)
Values joined by “and” are separate entries in the source; they are usually repeats but may differ in a detail not shown here. Equal entries are not always repeated. Inconclusive results are not listed. Some structures have more than one record in an assay (separate samples or runs), and their calls can disagree. Active and inactive are the calls of the source. Rule for the calls, unless noted: active = hit-call score of the fitted dose curve at least 0.9, where 1 is the maximum; inactive = score below 0.9.

Experiments:
[1] = CEETOX_H295R_OHPREG: CeeTox H295R High-throughput Steroidogenesis Assay for OH-Pregnenolone (OHPREG) (AID 2283434); details: actives raise or lower the signal
How it was run: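 Human adrenal H295R cells were prestimulated 48 h with 10 uM forskolin, then exposed 48 h to chemical in 0.1% DMSO. Medium 17alpha-hydroxypregnenolone was quantified by HPLC-MS/MS after MTBE extraction; bidirectional fitting versus DMSO baseline.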

[2] = CEETOX_H295R_OHPROG: CeeTox H295R High-throughput Steroidogenesis Assay for OH-Progesterone (OHPROG) (AID 2283435); details: actives raise or lower the signal
How it was run: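 Secreted 17alpha-hydroxyprogesterone is read by tandem MS from media of forskolin-primed H295R cells dosed with chemical for 48 h. Activity is fitted in both directions against DMSO baseline; cytotoxic concentrations are re-tested diluted.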

[3] = CEETOX_H295R_PROG: CeeTox H295R High-throughput Steroidogenesis Assay for Progesterone (PROG) (AID 2283442); details: actives raise or lower the signal;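 for AC50: human H295R adrenal cells primed with 10 µM forskolin before dosing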
How it was run: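 Progesterone secreted by human H295R cells was measured by LC-MS/MS following 48 h chemical exposure at 0.1% DMSO, preceded by 48 h forskolin (10 uM) stimulation. Same-well MTT viability; cytotoxic concentrations diluted 10- or 100-fold and retested.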

[4] = CEETOX_H295R_MTT_cell_viability: Viability Assessment in the CeeTox HT-H295R MTT Assay (AID 2283718)
How it was run: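 H295R cells prestimulated 48 h with 10 uM forskolin, then exposed 48 h to test chemical (0.1% DMSO final). Viability by MTT (0.5 mg/ml, 4 h, 37 C), absorbance 570/650 nm; percent change versus DMSO, bidirectional fit.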

[5] = read-out: Basic fibroblast growth factor (bFGF), FGF2 (gene 2247); experiment: BSK_MyoF_bFGF: BioMAP Diversity Plus: MyoF Assay for Basic fibroblast growth factor (bFGF) Biomarker Activity (AID 2284246); details: primary human lung fibroblasts
How it was run: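 In this multiplexed cell system, lung fibroblasts (human primary) receive test chemical for 24 h before ELISA detection of bFGF; DMSO defines baseline and the analysis direction is positive.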

[6] = read-out: Plasminogen activator inhibitor-1 (PAI1), SERPINE1 (gene 5054); experiment: BSK_MyoF_PAI1: BioMAP Diversity Plus: MyoF Assay for Plasminogen activator inhibitor-1 (PAI1) Biomarker Activity (AID 2284256); details: primary human lung fibroblasts
How it was run: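 Human lung fibroblasts (MyoF system) were exposed to test chemicals for 24 h, then PAI-1 was quantified by ELISA. Activity was fitted in the positive (signal-gain) direction relative to DMSO vehicle as baseline.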

[7] = read-out: Interleukin-8 (IL8), CXCL8 (gene 3576); experiment: BSK_MyoF_IL8: BioMAP Diversity Plus: MyoF Assay for Interleukin-8 (IL8) Biomarker Activity (AID 2284261); details: primary human lung fibroblasts
How it was run: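 IL-8 quantified by ELISA after 24 h compound exposure of primary human lung fibroblasts. SRB staining of parallel cultures flagged cytotoxicity; DMSO served as baseline.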

Decorin, DCN (gene 1634) = experiment: BSK_MyoF_Decorin: BioMAP Diversity Plus: MyoF Assay for Decorin Biomarker Activity (AID 2284265); details: primary human lung fibroblasts
How it was run: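 Decorin protein was quantified by ELISA 24 h after chemical addition to primary human lung fibroblasts and analysed as increase over DMSO. Cytotoxicity was tracked in parallel cultures by SRB total-protein staining read at 560 nm.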

[8] = BSK_MyoF_SRB: Viability Assessment in the BioMAP Diversity Plus: MyoF Assay (AID 2284267); details: primary human lung fibroblasts;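 note: total protein by SRB absorbance in parallel cultures as cytotoxicity measure; cells assessed 24 h after compound addition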
How it was run: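 Cytotoxicity in primary human lung fibroblasts is gauged by SRB total-protein staining 24 h after dosing, with DMSO as the negative control.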

[9] = CCTE_Shafer_MEA_acute_spike_number: CCTE's Neural Acute Assay for Total Number of Spikes, Shafer Lab (AID 2284008);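 for AC50: curve fitted for decrease in spike count so AC50 reflects inhibitors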
How it was run: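 Total spike count from 40 min recordings before and during compound exposure (0.03-40 uM), given as per-well percent change. Cortical cultures from rat, DIV 13 or 15, 37 C; adaptive detection threshold 8x rms noise.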

[10] = CCTE_Shafer_MEA_acute_burst_number: CCTE's Neural Acute Assay for Single-Electrode Bursts, Shafer Lab (AID 2284013)
How it was run: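 Rat cortical cultures, DIV 13/15; 40 min baseline, then 40 min with compound 0.03-40 uM, 37 C. Spikes: 300-5000 Hz band-pass, threshold 8x rms noise. Readout = % change in single-electrode bursts vs baseline, loss-of-signal fit.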

[11] = CCTE_Shafer_MEA_acute_per_network_burst_spike_number_mean: CCTE's Neural Acute Assay for Average Number of Spikes in a Network Burst, Shafer Lab (AID 2284019);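 for AC50: curve fitted for loss of signal so actives reduce spikes per network burst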
How it was run: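 Primary rat cortical neurons on 16-electrode MEA wells, DIV 13 or 15, 37 C; 40-min baseline then 40-min recording with compound (0.03-40 uM). Spikes per network burst (total spikes/number of bursts) expressed as percent change from baseline, DMSO reference.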

[12] = CCTE_Shafer_MEA_acute_per_network_burst_spike_number_std: CCTE's Neural Acute Assay for Standard Deviation of Number of Spikes in a Network Burst, Shafer Lab (AID 2284020);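 note: fitted for decrease in spike-number SD versus DMSO so actives lower it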
How it was run: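 Primary rat cortical neurons on 48-well MEAs (16 electrodes/well) recorded at DIV 13 or 15: 40-min baseline, then 40 min with compound (0.03-40 uM), 37 C. Value is percent change in SD of spikes per network burst, relative to DMSO.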

[13] = biological target: Estrogen receptor beta (Homo sapiens) (UniProt Q92731); experiment: OT_ER_ERbERb_0480: Odyssey Thera (OT) 8-hour HEK293T Protein-Complementation Assay for Estrogen Receptor-beta/-beta Homodimer (AID 2283357; active = hit-call score of the fitted dose curve at least 0.9, where 1 is the maximum;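 note: active means signal gain over DMSO baseline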)
Estrogen receptor beta (Homo sapiens), sequence (Q92731 whole entry, looked up, the tested form may be a part): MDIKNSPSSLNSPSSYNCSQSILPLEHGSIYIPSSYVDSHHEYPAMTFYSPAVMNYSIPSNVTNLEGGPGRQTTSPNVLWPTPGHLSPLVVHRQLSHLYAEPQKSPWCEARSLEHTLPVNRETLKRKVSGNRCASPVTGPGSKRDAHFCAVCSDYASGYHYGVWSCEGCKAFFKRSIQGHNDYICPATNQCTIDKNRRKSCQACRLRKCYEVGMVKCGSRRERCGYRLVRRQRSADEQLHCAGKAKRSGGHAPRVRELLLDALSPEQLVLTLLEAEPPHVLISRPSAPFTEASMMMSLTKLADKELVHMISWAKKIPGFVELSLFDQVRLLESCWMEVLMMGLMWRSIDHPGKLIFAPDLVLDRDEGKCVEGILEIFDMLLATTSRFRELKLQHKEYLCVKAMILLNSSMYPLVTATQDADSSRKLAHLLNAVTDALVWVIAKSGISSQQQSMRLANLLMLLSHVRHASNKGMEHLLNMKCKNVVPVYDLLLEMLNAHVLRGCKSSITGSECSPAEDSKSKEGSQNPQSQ
How it was run: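 Readout: increase in mean fluorescence intensity (nucleus for agonists; nucleus plus cytoplasm for antagonists) relative to DMSO, from a reporter-fragment complementation of human ER-beta LBD homodimer in HEK293T cells dosed 8 hours.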

[14] = CCTE_Harrill_HTTr_Viability_MCF7: CCTE's 6-hour Cell Viability Assessment for the High-Throughput Transcriptomics (HTTr) Platform, in MCF-7 cells cultured in DMEM + 10% fetal bovine serum, Harrill Lab (AID 2284010)
How it was run: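 Viability measured through PI dye exclusion by high-content imaging at 6 h post-dosing.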

Measured: AC50

O=C=Nc1ccccc1
active: [1] 499 nM | [3] 0.492 µM
inactive: [2] | [4]

O=C1C=CC(=O)C=C1
inactive: Decorin, DCN (gene 1634)
active: [5] 34.7 µM and 30.6 µM | [6] 36.9 µM and 26.8 µM | [7] 9.01 µM and 4.78 µM | [8] 30.6 µM and 29 µM

O=[N+]([O-])O
inactive: [9] | [10] | [11] | [12]
active: [9] 0.0886 µM | [10] 0.189 µM | [11] 0.003 µM | [12] 3 nM

CN(C)N
inactive: [13] | [14]

CNC(=O)Oc1cc(C)c(SC)c(C)c1
inactive: [1] | [2] | [4] | [14] | [5] | [6] | [7] | Decorin, DCN (gene 1634) | [8]
active: [3] 65.1 µM

Cc1ccc(OP(=O)(Oc2ccc(C)cc2)Oc2ccc(C)cc2)cc1 (tested in a mixture with another compound)
inactive: [1] | [2] | [3] | [4] | [14] | [5] | [6] | Decorin, DCN (gene 1634) | [8]
active: [9] 4.2 µM | [10] 3.7 µM | [11] 3.4 µM | [12] 3320 nM | [7] 10.2 µM

CC1(C)[C@H](C(=O)O[C@H](C#N)c2cccc(Oc3ccccc3)c2)[C@@H]1C=C(Br)Br
inactive: [13] | [5] | [6] | [7] | Decorin, DCN (gene 1634) | [8]
active: [9] 1.62 µM | [10] 2.53 µM | [11] 1.5 µM | [12] 642 nM
